# Assay outcomes as filed in PubChem.
# Shown are actives, neighbours in structure and some others; about 4.1% of the full set was active somewhere.
# CASP6 VEID inh = human caspase-6 inhibitors, primary screen, biochemical, VEID-R110 fluorescence, single point, set 2; AID 686996, 2013; inhibition, % at 12.5 µM; hit rate 0.53% among 350,000; purified caspase-6, Z-VEID-R110 cleavage fluorescence;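 active means mean inhibition across replicates at least about 35%, with every replicate also reaching that limit, limit read from the data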;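 further: 0% = median of neutral control wells and 100% = no fluorescence left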
# CFTR F508del cor = F508del CFTR correction, initial screen, CFBE line, single point; AID 720511, 2013; CFBE cells, YFP halide quenching; stimulated with forskolin plus potentiator P3; % fluorescence drop versus neutral controls; hit rate 0.36% among 350,000; activity (quench increase), % at 7.58 µM;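 active means mean added fluorescence quench of at least 8% versus neutral control, with both replicates also reaching 8%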;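 further: cells transiently co-express mutant CFTR-F508del with the halide-sensitive YFP; corrector assay measuring rescue of mutant channel to the surface after 24 h compound exposure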
# PglD inh = C. jejuni PglD acetyltransferase inhibitors, primary screen, biochemical, DTNB colorimetric, single point | purified PglD enzyme, DTNB colorimetric CoA detection | inhibition, % at 12.5 µM | UDP-N-acetylbacillosamine N-acetyltransferase PglD (Campylobacter jejuni) | AID 602405, 2012 | hit rate 0.098% among 360,000; in the data active means inhibition above about 16%, passing the limit was not always enough
# NSD2 inh = NSD2 histone methyltransferase inhibitors, primary screen, biochemical, AlphaScreen, single concentration, set 2; NSD2 peptide methylation, 120 min; hit rate 0.54% among 310,000; AID 743445, 2014; inhibition, % at 12.5 µM; in the data active means inhibition above about 50%
# HIV Env fusion = inhibitors of HIV-1 Env-driven cell-cell fusion, primary screen, HeLa-JRFL effector, CEM21 target cells, luciferase. inhibition, % at 12.3 µM. hit rate 1.1% among 360,000. AID 651610, 2012;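 active means mean replicate inhibition score of at least 50 and every replicate individually at or above 50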;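 further: 0% = plate neutral controls and 100% = maraviroc near 300 nM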
# ALR H2O2 inh = inhibitors of human ALR sulfhydryl oxidase, primary screen, biochemical, H2O2 detection, HRP-luminol luminescence, single point. FAD-linked sulfhydryl oxidase ALR (Homo sapiens), P55789. purified ALR, DTT oxidation. inhibition, % (no concentration beside the values). hit rate 3.8% among 290,000. AID 485317, 2010;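 active means mean replicate inhibition above about 79%, with every replicate also reaching it, limit read from the data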
# The depositor's hits bear a star; · = no result given; [ ] = remark or other dose.
SMILES,CASP6 VEID inh,CFTR F508del cor,PglD inh,NSD2 inh,HIV Env fusion,ALR H2O2 inh
COc1ccc(-c2nc(CS(=O)CC(=O)NC3CCCC3)c(C)o2)cc1 (configuration not stated),10,0,·,2,-2,98*
CCC(Oc1ccccc1)C(=O)Nc1ncc([N+](=O)[O-])s1 (configuration not stated),7,-1,·,3,26,97*
C[C@H]1CCCCO[C@@H](CN(C)Cc2ccc(C(F)(F)F)cc2)[C@@H](C)CN([C@@H](C)CO)C(=O)c2cc(NC(=O)Cc3ccccc3)ccc2O1,·,3,3,·,75*[16.7 µM],·
COc1ccc2c(c1)[nH]c1c(N3CCN(Cc4ccc5c(c4)OCO5)CC3)ncnc12,·,·,-3,·,97*,-17
COc1cccc(C(=O)Nc2ccc3c(c2)C(=O)N(C)[C@@H]2CC[C@@H](CC(=O)NCc4ccc(F)cc4)O[C@H]2CO3)c1,·,1,-7,·,11[16.7 µM],·
COc1cc(Nc2nc(-c3ccccc3)c3cc(C)ccc3n2)cc(OC)c1OC,·,·,3,5,-16,·
COC(=O)c1cc(NC(=O)CSc2nc(C)cc(=O)[nH]2)cc(C(=O)OC)c1,-8,-2,-2,0,·,60
CO[C@H]1CN(C)C(=O)c2ccc(NS(C)(=O)=O)cc2OC[C@@H](C)N(CC2CCCCC2)C[C@@H]1C,·,1,·,·,-4[16.7 µM],·
C[C@H](CO)N1C[C@H](C)[C@H](CN(C)C(=O)C2CC2)Oc2ncc(C3=CCCC3)cc2C1=O,·,-4,·,·,-8[16.7 µM],·
COc1ccc(-n2c(SC)nc3sc4c(c3c2=O)CCN(C)C4)cc1,7,1,8,·,-12,·
CCOC(=O)c1ccc(NC(=O)CSc2nc3c(c(=O)n2CC)SC(C)C3)cc1 (configuration not stated),-1,-4,-5,·,-2,99*
CN1C(=O)c2cc(NC(=O)c3cccc(C(F)(F)F)c3)ccc2OC[C@H]2O[C@@H](CC(=O)O)CC[C@H]21,1,·,7,·,3[16.7 µM],·
Cc1ccc(CNC(=O)CSc2nc3ccccc3c(=O)n2CCCO)cc1,·,·,2,-11,·,-5
COc1ccccc1C(=O)Nc1ccc2c(c1)OC[C@@H](C)N(CC1CC1)C[C@H](C)[C@H](OC)CN(C)C2=O,·,-1,·,·,·,·
CCCc1cc(C(=O)NCc2ccc(OC)cc2)no1,-1,0,-3,·,85*,·
Cc1ccc(C(=O)N2CCN=C2SCc2ccc([N+](=O)[O-])cc2)cc1,0,·,·,1,9,99*
O=C(COC(=O)c1cc([N+](=O)[O-])ccc1N1CCOCC1)Nc1c(Cl)cccc1Cl,-5,11*,·,5,-12,-1
CNC[C@@H]1OCCCC[C@H](C)Oc2ccc(N(C)C)cc2C(=O)N([C@@H](C)CO)C[C@@H]1C,·,0,·,·,3[16.7 µM],·
NNc1nc(Nc2ccccc2)nc(Nc2ccccc2)n1,-4,3,4,-2,-38,-4
COc1ccc(CN(C)C[C@@H]2Oc3ccc(NC(=O)Nc4ccc(OC)cc4)cc3C(=O)N([C@H](C)CO)C[C@@H]2C)cc1,1,-1,-2,·,63*[16.7 µM],·
CC1Cc2nc(SCC(=O)N3CCOCC3)n(-c3ccccc3)c(=O)c2S1 (configuration not stated),0,8.3*,3,·,14,99*
CC(C)(Sc1ccc(CCN(CCCCC2CCCCC2)C(=O)NC2CCCCC2)cc1)C(=O)O,12,-4,-4,·,57*,·
COc1ccc(N2CCN(C(=O)c3ccc4c(c3)OCO4)CC2)cc1,·,·,·,1,·,84*
O=C(NC(=S)N1CCN(c2ccccc2)CC1)c1ccco1,1,-5,-1,8,·,98*
Oc1ccccc1-c1n[nH]c(=S)n1Cc1ccco1,·,·,2,2,-6,91*
SMILES,CASP6 VEID inh,CFTR F508del cor,PglD inh,NSD2 inh,HIV Env fusion,ALR H2O2 inh
COC(=O)[C@]1(C)N[C@H](CN(C)S(=O)(=O)c2ccc(-c3ccccc3)cc2)[C@@H]2C(=O)N(Cc3ccccc3)C(=O)[C@@H]21,4,1,-1,·,81*,·
COc1ccc(Cl)cc1CC1(C)C(=O)Nc2ccc(-c3ccccc3OC)cc21 (configuration not stated),-4,-1,-2,0,92*,·
O=S(=O)(Nc1ccccc1F)c1ccc(Cl)nc1,2,-1,-2,-1,·,·
C[C@@H]1CCCCO[C@H](CN(C)C(=O)c2ccncc2)[C@@H](C)CN([C@H](C)CO)C(=O)c2cc(NC(=O)C3CCCCC3)ccc2O1,·,0,·,·,15[16.7 µM],·
CO[C@H]1CN(C)C(=O)c2ccc(NS(=O)(=O)c3ccc(-c4ccccc4)cc3)cc2OC[C@H](C)NC[C@@H]1C,0,0,·,·,·,·
c1ccc2c(c1)CCCC2C1=NCCN1 (configuration not stated),·,3,-5,·,11,-6
C[C@H](CO)N1C[C@H](C)[C@@H](CN(C)S(=O)(=O)c2ccccc2)Oc2ccc(NS(=O)(=O)c3ccccc3)cc2CC1=O,4,-5,-3,·,-6[16.7 µM],·
Nc1nc(N2CCN(c3cccc(Cl)c3)CC2)n[nH]1,-1,3,·,-3,-10,99*
NC(=O)COC(=O)c1cccc(S(=O)(=O)N2CCN(c3ccc(F)cc3)CC2)c1,·,2,0,-3,-11,-1
CC(C)NC(=O)N[C@H]1CC[C@H](CCNS(=O)(=O)c2ccc(F)cc2)O[C@@H]1CO,-1,-1,0,·,22[16.7 µM],·
CN1C(=O)c2cc(NC(=O)c3ccc(F)c(F)c3)ccc2OC[C@@H]2O[C@@H](CC(=O)N3CCOCC3)CC[C@H]21,1,0,3,·,-8[16.7 µM],·
COc1cccc(-c2cnc3c(c2)C(=O)N([C@@H](C)CO)C[C@H](C)[C@H](CN(C)Cc2ccc(F)cc2)O3)c1,0,-4,0,·,-3[16.7 µM],·
C[C@H]1CN([C@@H](C)CO)C(=O)c2cc(C3=CCCC3)cnc2O[C@H]1CN(C)C(=O)c1ccccc1,0,1,-2,·,-15[16.7 µM],·
CC(=O)Nc1ccc(NC(=O)CSc2nc(N)c(NC(=O)c3ccco3)c(=O)[nH]2)cc1,-1,-2,3,2,-2,99*
COC(=O)Cc1nnc(SCC(=O)Nc2ccccc2)c2ccccc12,3,-2,-3,0,-1,98*
Cc1ccccc1CSCC(=O)Nc1c(C)n(C)n(-c2ccccc2)c1=O,2,·,·,2,-11,98*
CCCCOC(=O)Nc1ccc(C(N)=O)cc1,·,·,4,-1,·,-3
COc1ccc(C(=O)OCC(=O)c2ccc[nH]2)c(OC)c1,43*,0,2,-1,·,1
CCCC#Cc1ccc([C@H]2[C@@H](CO)N3CCCCN(S(=O)(=O)c4ccccc4C)C[C@H]23)cc1,1,14*,3,·,·,·
